Measurements reported in the supplement of paper PMC11402862.

System: PPARgamma LBD (GAL4 fusion)
Assay: luciferase reporter transactivation, fold of solvent control; higher = stronger receptor activation
Conditions: HEK293T, exposure time: 24 h
Method: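 HEK293T cells were transiently transfected with a GAL4-DBD fused to the ligand-binding domain of a human nuclear receptor (PPARα, PPARγ, PPARδ, FXR, LXRα, PXR, RARα or CAR), the GAL4-(UAS)5-TK firefly luciferase reporter and a Renilla luciferase normalisation plasmid. Cells were exposed to compound for 24 h in 0.5% DMSO. Firefly/Renilla luciferase was expressed as fold of the solvent control (=1). Values are the mean of 2-3 biological replicates; receptor agonists were used as positive controls.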

Row | SMILES | luciferase reporter transactivation (concentration: 1 µM) | luciferase reporter transactivation (concentration: 5 µM) | luciferase reporter transactivation (concentration: 10 µM) | luciferase reporter transactivation (concentration: 25 µM) | luciferase reporter transactivation (concentration: 50 µM) | luciferase reporter transactivation (concentration: 100 µM) | luciferase reporter transactivation (concentration: 250 µM) | luciferase reporter transactivation (concentration: 500 µM) | luciferase reporter transactivation (concentration: 2.5 µM)
1 | O=C(O)C(F)(F)C(F)(F)F [perfluoropropanoic acid] | 1.14 | 1.11 | 1.23 | 1.18 | 1.29 | 1.32 | 1.27 | 1.33 | 
2 | NS(=O)(=O)C(F)(F)C(F)(F)C(F)(F)C(F)(F)C(F)(F)C(F)(F)C(F)(F)C(F)(F)F [perfluorooctane sulfonamide] | 0.722 | 1.08 | 1.01 |  |  | 1.18 |  |  | 1.1
